The full list was thinned out, with hits kept by preference.
Tg IFNy HTS: inhibitors of Toxoplasma gondii growth with IFN-gamma. AID 1259416. activity change, negative = inhibition, % (test concentration not listed). 69,000 compounds, 3.8% hits. Toxoplasma gondii growth in IFN-gamma-treated host cells; hits give low values; in the data active means activity change below about -70%, passing the limit was not always enough;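 further: host cells are HeLa cells infected with Toxoplasma gondii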
Numbers stand for hits; 0 = inactive; ! = a repeat was not active.

SMILES | Tg IFNy HTS
Cc1cccc(Nc2nc(C(=O)Nc3cccc(Cl)c3)nc3ccccc23)c1 | 0
O=C1NCC2(CCCN(C(=O)c3cnc(Nc4ccccc4)nc3)CC2)O1 (centres undefined) | 0
CN(C)C(=O)CO[C@H]1CN(Cc2cccc(C#N)c2)[C@H]2COC[C@@H]12 | 0
Cc1nc(Cc2ccccc2)sc1C(=O)O | 0
Cc1nc(C(=O)N(Cc2c(F)cccc2Cl)C2CC2)cs1 | 0
Cc1cc2nc(C)c(CCC(=O)Nc3ncc(-c4ccccc4)n3C)c(C)n2n1 | 0
c1cnc(-c2cc(NC3CCNCC3)nc3[nH]ccc23)cn1 | 0
O=C(CN1CCOCC1)Nc1ccc(Oc2ccccc2)cc1 | 0
CCOC(=O)c1cnc(-c2cccs2)nc1Sc1ccc(Cl)cc1 | 0
O=C(C1CCOCC1)N1CCC(c2cc(Cc3ccccc3)[nH]n2)CC1 | 0
O=S(=O)(c1ccccc1)N1CCCC(c2nnc(-c3nccc4ccccc34)o2)C1 (centres undefined) | 0
Cc1c(C(=O)NCCCN2CCCCC2)oc2ccc3c(c12)C(O)CC1(CCCCC1)O3 (centres undefined) | 0
COc1cccc(CN2CCN(C(=O)C3CCCO3)[C@@H](C)C2)c1 (some centres undefined) | 0
O=c1oc2ccccc2n1C1CCCN(CC2=Cc3ccccc3OC2)C1 (centres undefined) | 0
CCOC(=O)N1CCC2(CC1)OC(=O)C(C)=C2C(=O)Nc1ccc(F)cc1F | 0
Cc1ccc(-c2csnn2)cc1NC(=O)CCC1C(=O)Nc2ccccc21 (centres undefined) | 0
CC(C)(C)NC(=O)N1CCC(Nc2nccc(C(F)(F)F)n2)CC1 | 0
CCNC(=O)Cc1ccc(-c2ccc3c(c2)OCCO3)cc1 | -74
c1ccc(-c2nnc(-c3nc(NCCN4CCOCC4)c4ccccc4n3)o2)cc1 | 0
CCOc1ccc2nc(-c3nccn3CC3CCN(C(C)=O)CC3)ccc2c1 | 0
Cc1ccc(Nc2nc(N)nc(CSc3nc4ccccc4s3)n2)cc1 | 0
CO[C@@H]1CN(C)C(=O)c2cc(NC(=O)c3nc4ccccc4s3)ccc2OC[C@H](C)NC[C@H]1C | -92
Cc1nc(-c2ccc(F)cc2)sc1CCNC(=O)C(=O)Nc1ccc2c(c1)OCCO2 | 0
CN[C@@H]1C[C@H]2O[C@@](C)([C@@H]1OC)n1c3ccccc3c3c4c(c5c6ccccc6n2c5c31)C(=O)N[C@H]4O | -80
O[C@@H]1CN(c2nc(-c3ccccc3)no2)CC[C@H]1c1ccc2c(c1)OCO2 | 0
SMILES | Tg IFNy HTS
O=C1CC(c2ccccc2)=NN1c1ccccc1 | 0
CC[C@]1(O)CC2CN(CCc3c([nH]c4ccccc34)[C@@](C(=O)OC)(c3cc4c(cc3OC)N(C)[C@H]3[C@@](O)(C(=O)OC)[C@H](OC(C)=O)[C@]5(CC)C=CCN6CC[C@]43[C@@H]65)C2)C1 (some centres undefined) | -82
COc1cccc(NC(=O)c2ccc3nnc(C4CN(c5ncccn5)CCN4C)n3c2)c1 (centres undefined) | 0
CCOc1ccccc1CNC(=O)Cn1ncc2c(N3CCCCC3)ncnc21 | 0
COCCN1CCCc2sc(C(=O)N3CCC(N(C)C)CC3)nc21 | 0
COc1ccc2[nH]c3c(c2c1)CCNC31C(=O)N(C)c2ccccc21 (centres undefined) | 0
CC(C)(C)c1cc(-c2cc(C(C)(C)C)c(O)c(C(C)(C)C)c2)cc(C(C)(C)C)c1O | 0
CCn1c(C2CCN(Cc3cn(C)nc3-c3ccccc3)CC2)n[nH]c1=O | 0
CCCc1ccc(C(=O)N2Cc3c(CN4CCCCC4)nn(C)c3C2)cc1 | -79
CC(C)c1nnc(CCC(=O)N2CCC(c3ccccc3)C2)o1 (centres undefined) | 0
Cc1ccc(-c2cc(C(F)(F)F)nn2-c2nc(-c3ccccc3)cs2)cc1 | 0
CO[C@@H]1CN(C)C(=O)c2cc(NC(=O)C3CCCCC3)ccc2OC[C@H](C)N(Cc2cccnc2)C[C@H]1C | 0
CCCNC(=O)c1cc(-c2cnc(NCc3ccccc3)nc2)cn1C | -82
CCN1C(=O)CCc2cc(NC(=O)c3ccc(F)cc3)ccc21 | 0
O=S(=O)(NCCN1CCOCC1)c1cccc(C(F)(F)F)c1 | 0
CC(C)(C)c1cc(/C=C(\C#N)C(N)=S)cc(C(C)(C)C)c1O | -73.5
COc1ccc(CN2CCc3nc(N4CCOCC4)nc(NC4CC4)c3C2)cc1 | 0
CCO[C@@H]1CCN(C(=O)C(C)C)[C@@H]2CCO[C@H]21 | 0
CN1CCN2CCN(C(=O)c3n[nH]c(=O)c4ccccc34)CC2C1=O (centres undefined) | 0
CCOC(=O)c1c(C)[nH]c(CCC(=O)NCCc2c[nH]c3ccc(OC)cc23)c1C | 0
CC(C)=CCc1c2c(c3occ(-c4ccc(O)cc4)c(=O)c3c1O)C=CC(C)(C)O2 | -82
COc1ccc(/C=C/CN2CCCC(OCc3ccccn3)C2)cc1 (centres undefined) | 0
Cn1c(-c2ccccc2)cnc1NC(=O)CC1NC(=O)N(C2CCCCC2)C1=O (centres undefined) | 0
CCNC(=O)c1ccc(N2CCN(Cc3ccc4c(c3)OCCO4)CC2)nc1 | 0
Cc1occc1C(=O)N1CCC2(CC1)CN(Cc1nccs1)CCO2 | 0
SMILES | Tg IFNy HTS
CCCCn1c(=O)cc(O)c2ccccc21 | 0
Cc1ccc2c(c1)c(Cn1cc(-c3sccc3C)nn1)nn2C | -86.0
Cc1oc(C2CCN(C(=O)Nc3cccc(F)c3C)CC2)nc1C(=O)N1CCCC1 | -81.3
C=CCN1C(=O)CC2(CCN(C(=O)c3ccno3)CC2)c2ccccc21 | 0
Cc1cc(C)c(-n2cccn2)c(CN(CCN(C)C)Cc2ccccn2)c1 | 0
CC(=O)O[C@H]1C(=O)[C@@]2(C)[C@H]([C@H](OC(=O)c3ccccc3)[C@]3(O)C[C@H](OC(=O)[C@H](O)C(NC(=O)c4ccccc4)c4ccccc4)C(C)=C1C3(C)C)[C@]1(OC(C)=O)CO[C@@H]1C[C@@H]2O (some centres undefined) | -95.5
CCCCN(C)C(=O)c1cnc(-c2noc3cc(NCC4CC4)ccc23)s1 | -82
Cc1coc(=O)n1-c1ccc(Cl)cc1Cl | 0
Cc1cc(C)n(-c2nc3ccccc3s2)n1 | 0
CCO[C@H]1COC[C@@H]1NC(=O)CSCc1ccccc1Cl | 0
COCCN1C(=O)CCc2cc(NS(=O)(=O)c3cccc(OC)c3)ccc21 | 0
CN1CCN(CCCN2c3ccccc3Sc3ccc(C(F)(F)F)cc32)CC1 | -80!
c1ccc(-c2nnc(CN3CCCC3c3ccccn3)o2)cc1 (centres undefined) | 0
O=S(=O)(NCCc1csc(-c2ccc(Cl)cc2)n1)c1ccc(F)cc1F | 0
O=S(=O)(Nc1ccc(C2=NCCO2)cc1)c1ccc(Cl)cc1 | 0
CCOc1ccc(-c2nc(CN3CCN(C(=O)NC4CCCC4)CC3)c(C)o2)cc1 | 0
CCn1nc(C)c(CCC(=O)N2CCC(C3Nc4ccccc4S(=O)(=O)N3)CC2)c1C (centres undefined) | 0
Cc1oc(-c2ccc(C(=O)N(C)Cc3ccccc3)cc2)nc1CN1CCN(c2ccccc2)CC1 | -94.0
CO[C@H]1CN(C)C(=O)c2cc(NC(=O)C3CCCCC3)ccc2OC[C@@H](C)N(Cc2cccnc2)C[C@H]1C | 0
C1CCC(C(CC2CCCCN2)C2CCCCC2)CC1 (centres undefined) | -96!
CN(C)CCN1C(=O)CC2C1CCN2C(=O)Cc1cccs1 (centres undefined) | 0
Cc1ccc(C(=O)Nc2nnc(C(C)(C)C)s2)cc1 | 0
CC(=O)Cn1c(=O)c2c(nc3n(C(C)C)c(C)c(C)n23)n(C)c1=O | 0
O=C(C1Cn2ccnc2C2(CCN(Cc3ccoc3)CC2)O1)N1CCCC1 (centres undefined) | 0
COc1ccc(C(=O)N2c3cc4c(cc3C(C)=CC2(C)C)OCO4)cc1 | 0
SMILES | Tg IFNy HTS
NC1CC(=O)N(CCCc2ccccc2)C1 (centres undefined) | 0
CC(C)n1nc(COCCN(C)C)c2c1CN(c1nccs1)CC2 | 0
Cc1ccccc1C1(O)CCN(Cc2cn[nH]c2-c2ccc(F)cc2)C1 (centres undefined) | 0
CCOc1cc(C(=O)Nc2ccc(Cl)c(-c3nc4ccccc4[nH]3)c2)cc(OCC)c1OCC | -76
CCOc1cc(C(F)(F)F)c(C(=O)N(CC)c2ccc(Cl)cc2)cn1 | 0
Cc1nc2cc(F)ccc2n1C1CCN(CC(=O)N(c2ccccc2)c2ccccc2)CC1 | 0
COc1ccc2[nH]c3c(c2c1)CCNC3C1CC=C(C)CC1 (centres undefined) | -84
